Laboratory results as given in PubChem BioAssay (NCI).
This is part of a sample that, as a whole, favours compounds with a hit. Of some 83,000 tested, about 20% had one in any assay.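 Single-dose data. Exposure time 48 hours. Values below 10 considered active.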 Values without a mark were called inactive. The source made the active and inactive calls.

Experiments:
Assay in all cases: NCI-60 one-dose screen, 48 h (100 = growth as untreated, 0 = no growth, -100 = all killed)
Conditions in all cases: 10 µM
NCI-H23 lung = system: NCI-H23 lung
NCI-H226 lung = system: NCI-H226 lung
NCI-H322M lung = system: NCI-H322M lung
HOP-62 NSCLC = system: HOP-62 NSCLC
NCI-H460 lung = system: NCI-H460 lung
HOP-92 NSCLC = system: HOP-92 NSCLC
NCI-H522 lung = system: NCI-H522 lung
A549/ATCC NSCLC = system: A549/ATCC NSCLC
786-0 renal = system: 786-0 renal
COLO 205 colon = system: COLO 205 colon

SMILES	growth (NCI-H23 lung)	growth (NCI-H226 lung)	growth (NCI-H322M lung)	growth (HOP-62 NSCLC)	growth (NCI-H460 lung)	growth (HOP-92 NSCLC)	growth (NCI-H522 lung)	growth (A549/ATCC NSCLC)	growth (786-0 renal)	growth (COLO 205 colon)
C=C1CCC2C3(C)COC(c4c(F)cccc4F)OC3CCC2(C)C1C/C=C1/C(=O)OCC1O (stereo not given)	-46.8% (active)	-11.2% (active)	37.5%	-13.7% (active)	-22.3% (active)	4.64% (active)	-67.7% (active)	10.1%	-77.6% (active)	-35.8% (active)
COc1ccc(C=CC(=O)c2ccc(-n3c(C)nc4c(cnn4-c4ccccc4)c3=O)cc2)cc1	72.4%	70.6%	107%	80.5%	97.8%	97.3%	57.4%	90.8%	84.6%	116%
COc1cccc(-c2ccc(/C=N/NC(=O)c3[nH]c4ccc(Br)cc4c3-c3ccccc3)o2)c1	22.4%	31.4%	45.7%	12.8%	4.13% (active)	54.4%	-42.8% (active)	19.6%	9.39% (active)	-40.6% (active)
COc1nccnc1NS(=O)(=O)c1ccc(NC2=C(Cl)C(=O)c3nc(C)ccc3C2=O)cc1	83.7%	93.4%	101%	101%	118%	116%	88%	105%	99.9%	134%
CC(=O)NS(=O)(=O)c1ccc(NC(=O)CSC2=NC(c3ccccc3)C(C(C)=O)=C(C)N2)cc1 (stereo not given)	97.5%	109%	105%	103%	121%	134%	98.4%	98.1%	103%	126%
CN1CCN(c2ccc(Nc3nc(NCCNC(=O)c4ccc(C(F)(F)F)cc4)c4sccc4n3)cc2)CC1	49.3%	72.3%	28.3%	19.4%	16.7%	-15.3% (active)	24.6%	28.1%	-56.6% (active)	-87.6% (active)
N#Cc1c(NC(=O)c2ccc(C(F)(F)F)c(Cl)c2)sc2c1CCC(=O)C2	-60.9% (active)	-26.4% (active)	39.7%	-56.5% (active)	-10.1% (active)	-55.3% (active)	-71.2% (active)	19.3%	-48.2% (active)	-94% (active)
O=C(c1ccc(O)cc1)C1[C@H](c2ccc(Br)cc2)[C@@H](c2ccccc2)NC12C(=O)Nc1ccccc12 (stereo not given in full)	7.68% (active)	43.5%	51.6%	39.4%	2.57% (active)	8.1% (active)	32.4%	29.5%	16.3%	-46.4% (active)
O=C(CNc1nc(-c2ccccc2)cs1)Nc1ccc(Cl)cc1	-93.8% (active)	-62.5% (active)	-98% (active)	-76.1% (active)	-51.2% (active)	-71.9% (active)	-80.2% (active)	-49.8% (active)	-72.8% (active)	-80.1% (active)
O=c1cc(-c2ccccc2)oc2cc(OCCCCNCc3ccccc3)cc(O)c12	-73.7% (active)	59.6%	57.5%	61%	-73.9% (active)	31.8%	34.2%	49.3%	-68.2% (active)	-91.8% (active)
Cn1cc(/C=N/Nc2ccnc3cc(Cl)ccc23)c2ccccc21	-84.1% (active)	-67.5% (active)	-99.6% (active)	-63.8% (active)	-67.5% (active)	-68% (active)	-68.1% (active)	-39% (active)	-65.2% (active)	-59% (active)
Cc1ccc2nc(-c3ccc(-c4nnc(SCC(=O)Nc5ccc(Cl)cc5)o4)cc3)[nH]c2c1	29.1%	9.53% (active)	27.6%	61.8%	6.19% (active)	84.9%	51.1%	29.1%	68.5%	46.1%
O=C(N/C(=C1/OCCN1Cc1ccccc1)[P+](c1ccccc1)(c1ccccc1)c1ccccc1)c1ccccc1	-5.42% (active)	-5.51% (active)	58.7%	44.8%	3.22% (active)	-16.5% (active)	-6.25% (active)	47.6%	4.98% (active)	4.11% (active)
O=c1oc2ccccc2cc1-c1csc(N=Nc2c(O)[nH]c3ccc(Br)cc23)n1	61.5%	58.4%	92.9%	40.2%	106%	-7.7% (active)	67.4%	100%	12.5%	127%
Cc1noc2c(Cc3ccc([N+](=O)[O-])cc3)nn(CC(=O)N/N=C/c3ccc(Br)cc3)c(=O)c12	87.7%	67.7%	104%	72.4%	81.5%	50.6%	98.6%	65.1%	4.46% (active)	119%
O=c1[nH]c2ccc(Cl)cc2cc1CSc1ccc(Nc2nccc(-c3ccc(Cl)cc3)n2)cc1	62.1%	66%	90.8%	93.8%	-27.6% (active)	82.1%	33.3%	-41.8% (active)	75.2%	4.59% (active)
CN1C/C(=C\c2ccc(O)cc2O)c2[o+]c3cc(O)ccc3cc2C1	56.6%	56.3%	88%	77.8%	35.8%	58.8%	-0.58% (active)	99.5%	41.7%	58.3%
COc1ccc(C(=O)/C=C/c2cc(F)cc(C(F)(F)F)c2)cc1S(N)(=O)=O	-74.8% (active)	-29.3% (active)	-3.66% (active)	-47.4% (active)	-25.3% (active)	-9.39% (active)	-79.6% (active)	3.37% (active)	-81% (active)	-53.1% (active)
Cc1ccc(/C=C/C(=O)c2ccc(NC(=O)CSc3nnc(-c4c[nH]c5ccccc45)n3-c3ccccc3)cc2)cc1	74.3%	80.7%	92.8%	95.8%	84.6%	92%	81.7%	95.9%	109%	102%
CC(C)c1ccc(C(=O)Nc2sc3c(c2C(N)=O)CCC(=O)C3=O)cc1	81.3%	86.6%	104%	102%	97.5%	127%	84%	99.4%	113%	104%
CCOP(=O)(OCC)O[C@H]1CC[C@]2(C)[C@H]3CC[C@@H]4[C@@H]([C@](C)(O)CCC=C(C)C)CC[C@@]4(C)[C@]3(C)CC[C@H]2C1(C)C	15.4%	20.9%	74.1%	57.3%	11.2%	2.88% (active)	1.32% (active)	22.1%	23.3%	-33% (active)
CC(C)C1=C[C@@]23CC[C@@H]4[C@](C)(CCC[C@]4(C)C(=O)NCc4ccccc4)[C@H]2C[C@@H]1[C@H]1C(=O)CCC(=O)[C@H]13	59%	40.7%	93.4%	94.4%	84.5%	68.9%	-12.5% (active)	81.6%	87.2%	103%
Cc1cccc2cc(-c3cc(-c4ccccc4)nc(=O)[nH]3)c(Cl)nc12	88.7%	75.7%	89.9%	109%	80.7%	77.1%	87.7%	96.4%	91.6%	119%
c1ccc(C(=C(c2ccc(OCCN3CCCCC3)cc2)c2ccc(OCCN3CCCCC3)cc2)C2CCCC2)cc1	-81% (active)	-15.5% (active)	39.8%	-10.9% (active)	-55.4% (active)	-61% (active)	-42.2% (active)	-17.9% (active)	-33.3% (active)	-92.6% (active)
O=C(NO)c1ccc(Cn2ccc3c(Nc4ccccc4)ncnc32)cc1	-87.2% (active)	32%	42.7%	14.4%	13.1%	-16.3% (active)	-40.4% (active)	25.3%	31%	-84.9% (active)
O=C1NC(=NC2CCCCCC2)N/C1=C\c1ccc2ncoc2c1	19.2%	14.9%	24.5%	36.8%	20.2%	51.3%	12.6%	17%	40.6%	9.19% (active)
